Tau ThT inhib: inhibitors of human tau fibril formation, thioflavin T binding | P10636 | recombinant tau K18 P301L, heparin-induced fibrillization, ThT fluorescence | Potency, µM (series often up to 57.4 µM), hits mostly inhibitors | 270,000 compounds, 2.1% hits; further: nearly all actives have a fitted effect of over 55% in size
Target sequence (P10636 561-689 P618L limits assumed): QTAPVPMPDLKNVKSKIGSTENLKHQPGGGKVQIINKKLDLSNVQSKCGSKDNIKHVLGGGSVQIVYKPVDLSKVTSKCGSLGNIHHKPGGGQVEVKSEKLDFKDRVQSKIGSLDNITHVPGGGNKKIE
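Using a mix of unlabeled (15 uM) and Alexa 594-labeled (0.24 uM) tau K18 P301L, heparin-triggered fibrillization over 6 hr at 37 C was scored by ThT fluorescence.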
Sfp PPTase inh: inhibitors of Bacillus subtilis Sfp phosphopantetheinyl transferase | Q9F4F7 | Biochemical Sfp PPTase activity, qHTS | Potency, µM, hits mostly inhibitors | 310,000 compounds, 3.5% hits | AID 1490;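 further: the enzyme is Sfp with the accession as filed and its product quenches rhodamine fluorescence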
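Fluorescence-quenching assay with 15 nM Sfp, 5 uM rhodamine-CoA and 12.5 uM BHQ-2-labelled ybbR peptide in pH 7.6 Hepes/MgCl2 buffer. Enzyme was pre-incubated with compound for 15 min at room temperature. Rate was taken from the 30-min fluorescence change (525/598 nm).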
G9a block: G9a (human) methyltransferase inhibition | G9a H3K9 monomethylation, AlphaScreen, 2 h | 350,000 compounds, 8.8% hits | Q96KQ7 | AID 504332 | Potency, µM (doses to about 102 µM), most hits filed as inhibitors; further: nearly all actives have a fitted effect of over 75% in size
Target sequence (Q96KQ7 913-1193 limits assumed): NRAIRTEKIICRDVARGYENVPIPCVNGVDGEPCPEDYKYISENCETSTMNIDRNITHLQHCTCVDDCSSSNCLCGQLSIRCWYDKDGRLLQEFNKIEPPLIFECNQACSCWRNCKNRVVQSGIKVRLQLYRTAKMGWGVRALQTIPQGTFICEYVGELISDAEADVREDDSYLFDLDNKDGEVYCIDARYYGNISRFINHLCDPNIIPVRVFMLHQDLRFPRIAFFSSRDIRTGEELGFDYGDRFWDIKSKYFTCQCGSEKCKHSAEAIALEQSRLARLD
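AlphaScreen detection with an anti-monomethyl H3K9 antibody quantified product after a 2 h room-temperature reaction containing 500 nM biotinylated H3K9 peptide, 20 µM SAM and 20 nM enzyme, which had been preincubated 15 min with compound.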
Tau FP inhib: tau fibrillization inhibition (FP); P10636; Potency, µM (highest dose often 57.7 µM), hits mostly inhibitors; 280,000 compounds, 0.39% hits; K18 P301L tau heparin fibrillization, Alexa594 FP, 6 h; AID 1468; further: nearly all actives have a fitted effect of over 55% in size
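FP of Alexa 594-tau after heparin (20 uM) induction. Substrate: human K18 P301L, 15 uM unlabeled, 0.24 uM labeled. Buffer 100 mM sodium acetate pH 7. 6 hr, 37 C.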
Tau fluor cs: counter-screen for tau fibril formation inhibitors; tau K18 P301L Alexa594 fluorescence, heparin fibrillization; AID 1463; Potency, µM (highest dose often 57.7 µM); 280,000 compounds, 0.93% hits; further: nearly all actives have a fitted effect of over 55% in size
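Human tau K18 P301L (15 uM unlabeled, 0.24 uM Alexa 594-labeled) in 100 mM sodium acetate pH 7 with 20 uM heparin, 6 hr at 37 C. ThT 30 uM added, 1 hr ambient; Alexa 594 FP and total fluorescence read at 555/632 nm.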
FBPA coupling cs: coupling enzyme interference in Giardia aldolase counter-screen | coupling enzyme system counterscreen, AmpLite Red fluorescence | activity change, negative = inhibition, % at 58.2 µM, hits read low | 290,000 compounds, 0.67% hits; in the data active means activity change below about -30%
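Counterscreen of the coupled detection system alone, without aldolase: glyceraldehyde-3-phosphate coupling enzymes plus AmpLite Red readout. Compounds at 57.5 uM final, 10 min RT preincubation, 20 min RT reaction, fluorescence 525/598 nm.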
Numbers stand for hits; 0 = inactive; ? = inconclusive; - = no result shown; [ ] = another dose, or the depositor's remark. Most compounds without a hit are left out; they make up all but 11% or so of the library. Unless noted, the call rests on the fitted dose curve; in most records, active means well fitted curve in the direction sought with a large enough effect; inconclusive means small, poorly fitted or top-dose-only effect, or another doubt; inactive means no such curve, though single readings can be large; an effect the other way counts as inactive or inconclusive.

SMILES	Tau ThT inhib	Sfp PPTase inh	G9a block	Tau FP inhib	Tau fluor cs	FBPA coupling cs
CC1(C)Cc2c(c(N3CCCC3)nc3sc(C(=O)Nc4ccccc4)c(N)c23)CO1	-	0	?	-	-	-
CN1CCN(c2ncc3nc(-c4cccs4)c(=O)n(Cc4ccc(F)cc4)c3n2)CC1	-	?	0[0.501 µM]	-	-	0
CCN(CC)c1ccc(NC(=O)c2ccc(=O)[nH]c2)cc1S(=O)(=O)Nc1ccccc1OC	?	14µM	2.5µM	?	?	0
COc1cccc(/C=N/n2c(C3CCCCC3)n[nH]c2=S)c1OC	-	0	?	-	-	0
CN(Cc1ccccc1)C1CCNCC1	-	?	0[0.501 µM]	-	-	0
CC(=O)c1ccc(S(=O)(=O)Nc2cccc(-c3ccc(N4CCCC4)nn3)c2)cc1	0	-	0	0	0	-
O=C(CN1CCCC1)N/N=C/c1c(O)ccc2ccccc12	-	0	0	-	-	0
Cc1nn(Cc2ccc(Cl)cc2)c(C)c1NC(=O)CSc1nc2c(c(C(F)(F)F)n1)CCc1ccccc1-2	0	35µM	0[0.501 µM]	0	0	0
O=C1Cc2ccccc2C(=O)N1c1cccc(Cl)c1	-	0	39.8µM	-	-	0
O=C(CCc1ccccc1)NNC(=O)Cc1ccccc1	0	0	0	0	0	0
COc1cccc(CNC(=O)CN2C(=O)CSc3ccc(S(=O)(=O)N(C)C)cc32)c1	0	-	0	0	0	-
O=C(NC(=S)N1CCc2ccccc21)c1ccccc1Cl	-	0	0	-	-	0
S=c1[nH]nc(-c2cccc3ccccc23)n1-c1cccnc1	0	0	0	0	0	0
Cn1c(-c2ccc(=O)[nH]c2)nc2ccccc21	?	17.8µM	-	?	0	-33.1
CC1(C2CC2)NC(=O)N(CC(=O)Nc2ccccc2F)C1=O (centres undefined)	-	-	0	-	-	-
COc1ccc(-c2noc(CN(C(=O)C(C)Oc3ccc(C)cc3)C(C)C)n2)cc1 (centres undefined)	0	-	0	0	0	-
Cc1ccc(NC(=O)Cc2nc(CCl)cs2)cc1	0	0	8.9µM	0	0	0
Cc1ccc(NC(=O)c2ccccc2)s1	?	0	25µM	0	0	0
CCSc1ncc(Cl)c(C(=O)Nc2sc3c(c2C(=O)NCCCOC)CCCC3)n1	0	-	0	0	0	-
Cc1c(Cc2ccc3c(c2)OCO3)sc(NC(=O)c2ccc3ccccc3c2)c1C(N)=O	?	13µM	6.3µM	?	0	0
CN1CCC(=O)N(CCOc2ccccc2)CC1	-	0	28µM	-	-	0
O=C(/C=C/c1ccccc1)Nc1ccc2c(c1)C(=O)NC2=O	?	0	0	0	0	0
Cc1ccc(-n2c(-c3ccncc3)n[nH]c2=S)cc1C	0	45µM	5µM	0	0	0
COC(=O)/C=C/C(C)=C/C=C/C(C)=C/C=C/C=C(C)/C=C/C=C(C)/C=C/C(=O)O	12.6µM	?	-	?	0	0
O=C(CSc1nnc(-c2cccnc2)n1Cc1ccco1)c1ccccc1	?	0	0[12.7 µM]	0	0	0
SMILES	Tau ThT inhib	Sfp PPTase inh	G9a block	Tau FP inhib	Tau fluor cs	FBPA coupling cs
Cc1cc(OCC(=O)Nc2sc3c(c2C(N)=O)CCCC3)ccc1C(C)C	?	-	0	0	0	-
Cc1cc(-c2n[nH]c(=S)n2/N=C/c2ccccc2[N+](=O)[O-])n[nH]1	0	?	0.4µM	0	0	0
CCn1cc(C(=O)NCc2ccccc2Cl)c(=O)c2cc(S(=O)(=O)N3CCCCCC3)ccc21	0	-	0	0	0	-
COCCn1nnnc1C(c1cc2cc(C)cc(C)c2[nH]c1=O)N1CCN(c2ccccc2F)CC1 (centres undefined)	?	13µM	3.2µM	0	0	0
CC(C)Cn1c([N+](=O)[O-])nc2c1c(=O)[nH]c(=O)n2C	-	0	0	0	0	-31
COc1cccc(CNC(=O)CN2C(=O)CSc3c2c(C)nn3-c2ccccc2)c1OC	0	-	0	0	0	-
COc1ccc(NC(=O)[C@@H]2[C@@H]3C(=O)N(C4CCCCC4)C(=O)[C@@H]3C3c4ccccc4C=CN32)cc1 (some centres undefined)	?	0	?	0	0	-30.6
Cc1ccnc(NC(=S)NC(=O)c2cncc(Br)c2)c1	0	0	0.63µM	0	0	0
O=C(Nc1cccc([N+](=O)[O-])c1)Nc1cccs1	?	0	40µM	0	20µM[quencher]	0
CCC(=O)N1CCc2cc(CNS(=O)(=O)c3ccc(Cl)s3)ccc21	0	-	0	0	0	-
